DT40 TDP1 CPT = DT40-hTDP1 cell growth loss with CPT. 12% of 420,000 active. AID 686979. chicken DT40 Tdp1-/-;hTDP1 cells + 20 nM CPT, ATP luminescence, 48 h. Potency, µM (highest dose often 46.2 µM), for the others: at the highest dose activity change, negative = growth inhibition, most hits filed as inhibitors; note: potency is the fitted concentration of half-maximal effect; nearly all actives have a fitted effect of over 55% in size
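Chicken DT40 Tdp1-/- cells stably complemented with human TDP1 were seeded at 400 cells/well in medium containing 20 nM camptothecin, exposed to pin-transferred compounds, and grown at 37 °C for at least 48 hr. Viability was read as ATP luminescence.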
TDP1 cell noCPT = qHTS for Inhibitors of human tyrosyl-DNA phosphodiesterase 1 (TDP1): qHTS in cells in absence of CPT; DT40 Tdp1-/- hTDP1 cells, no CPT, ATP luminescence, 48 h; Potency, µM (series often up to 46.2 µM), inactives show at the highest dose activity change, negative = growth inhibition, most hits filed as inhibitors; 15% of 420,000 active; note: potency is the fitted concentration of half-maximal effect; nearly all actives have a fitted effect of over 55% in size
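Chicken DT40 Tdp1-/- cells complemented with human TDP1, screened without camptothecin (DMSO vehicle only), 400 cells/well. Compounds pin-transferred, cells incubated at 37 °C for at least 48 hr. Growth read as ATP-dependent luminescence (CellTiter-Glo, 30 min at RT).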
TDP1 inh = blocks human tyrosyl-DNA phosphodiesterase 1; AID 485290; 0.28% of 350,000 active; Q9NUW8; Potency, µM (doses to about 130 µM), for inactives: top-dose activity change, negative = inhibition, usual class: inhibitors; recombinant TDP1, AlphaScreen DNA substrate cleavage; note: potency is the fitted concentration of half-maximal effect; nearly all actives have a fitted effect of over 40% in size
Target sequence (Q9NUW8 whole entry, looked up): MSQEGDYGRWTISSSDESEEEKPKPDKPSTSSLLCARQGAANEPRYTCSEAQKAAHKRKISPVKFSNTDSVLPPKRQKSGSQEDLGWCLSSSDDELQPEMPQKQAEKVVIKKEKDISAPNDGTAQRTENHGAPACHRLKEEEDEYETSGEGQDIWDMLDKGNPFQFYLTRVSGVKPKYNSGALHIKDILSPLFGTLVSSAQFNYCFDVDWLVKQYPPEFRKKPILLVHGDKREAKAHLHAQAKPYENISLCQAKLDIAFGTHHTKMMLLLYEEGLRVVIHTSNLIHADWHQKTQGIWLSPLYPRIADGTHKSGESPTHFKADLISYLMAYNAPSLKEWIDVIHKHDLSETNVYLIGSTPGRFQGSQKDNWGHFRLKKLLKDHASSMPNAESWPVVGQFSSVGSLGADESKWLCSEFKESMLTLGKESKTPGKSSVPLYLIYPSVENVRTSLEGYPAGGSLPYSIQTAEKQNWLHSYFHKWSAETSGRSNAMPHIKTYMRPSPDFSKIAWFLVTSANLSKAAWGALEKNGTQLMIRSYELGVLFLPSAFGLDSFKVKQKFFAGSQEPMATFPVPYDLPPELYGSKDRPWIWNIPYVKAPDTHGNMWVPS
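Signal: AlphaScreen proximity between streptavidin donor and anti-FITC acceptor beads on intact substrate. Reaction: Tdp1 1 nM, substrate 15 nM final, 5 min RT after 15 min compound preincubation.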
IL1B secr inh = inflammasome signaling inhibition, IL-1 beta readout. THP-1 LPS/ATP IL-1B secretion, AlphaLISA, 16 h; active compounds read low. activity change, % at 57.5 µM. 4.7% of 360,000 active; in the data active = activity change below about -50%; inconclusive = mostly about -30% to -49%
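Secreted IL-1B measured by AlphaLISA bead assay after 16 h compound exposure of THP-1 cells; compounds (final up to 57.5 uM) added 1 h before LPS (250 ng/mL) and ATP (1.25 mM) stimulation; lower signal means less secretion.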
CtBP-E1A blk = inhibitors of CtBP/E1A interaction; AlphaScreen GST-E1A/His-CtBP binding, 1536-well; active compounds read low; 0.49% of 340,000 active; AID 651724; activity change, % (concentration not given with the values); in the data active = activity change below about -65%; inconclusive = mostly about -30% to -63%
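Homogeneous bead-based format: GST-tagged E1A captured on glutathione donor beads, His-tagged CtBP on nickel acceptor beads; compounds precede bead addition by 2 h at 37 °C.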
Six1-Eya2 blk = blocks human Six1 binding to Eya2. Q15475+O00167. AlphaScreen GST-Six1/His-Eya2 binding, biochemical; active compounds read low. activity change, % (no concentration beside the values). 0.56% of 360,000 active. AID 651725; in the data active = activity change below about -65%; inconclusive = mostly about -30% to -63%
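Homogeneous AlphaScreen proximity assay pairing GST-Six1 with His-tagged Eya2 (added as 5X mix: 250 nM and 500 nM) in 50 mM Tris pH 8.0, 300 mM NaCl, 1 mM TCEP. Glutathione donor and nickel acceptor beads; 1 h, 37 °C, dark.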
* = called active by the depositor; i = inactive; ? = inconclusive; nt = no result shown; ! = a repeat was not active; [ ] = another dose, or the depositor's remark. Sampled rows, rich in hits. Any-hit rate of the full collection: about 18%. Unless noted, calls come from the whole dose curve; as a rule, active = well fitted curve in the direction sought with a large enough effect; inconclusive = small, poorly fitted or top-dose-only effect, or another doubt; inactive = no such curve, though single readings can be large; an effect the other way counts as inactive or inconclusive. % is set by controls: 0 for no effect and ±100 for the full control effect.

SMILES | DT40 TDP1 CPT | TDP1 cell noCPT | TDP1 inh | IL1B secr inh | CtBP-E1A blk | Six1-Eya2 blk
CCCN1CCC(=O)N([C@H](CSc2ccc(OC)cc2)c2ccccc2)CC1 | ? | 16µM* | 5% | 12 | -1 | -8
COc1cc(/C=N/Nc2ccc(C(=O)O)cc2)cc(OC)c1OC | -2% | -20% | 0% | 0 | 0 | -10
CCOc1ccc(CC(=O)NCc2ccc3c(c2)CCN3C(=O)c2ccc(F)cc2)cc1OCC | ? | ? | 0% | nt | nt | nt
Cc1ccc(S(=O)(=O)N2CCN(C(=O)c3c(C)nn(-c4ccccc4)c3Cl)CC2)cc1 | ? | ? | -2% | -54* | 4 | 3
O=C(c1cccc(-n2cccc2)c1)N1CCN(S(=O)(=O)c2ccccc2)CC1 | 21% | ? | nt | 22 | -26 | ?
CC(C)(C)c1ccc(Oc2ccc(NC(=O)CCC(=O)OCC(=O)c3ccccc3)cc2)cc1 | 15µM* | 13µM* | nt | nt | nt | nt
COc1cccc(OC)c1NC(=O)c1ccc(-c2cc(Cl)ccc2Cl)o1 | ? | ? | nt | -58* | -10 | -8
COC(=O)c1ccccc1NC(=O)c1cc([N+](=O)[O-])nn1Cc1ccccc1 | -24% | 6% | 5% | 29 | -22 | -1
Cc1cccc(-c2cc(NC(=O)C(C)(C)C)n(-c3ccccc3)n2)c1 | -29% | ? | 3% | nt | nt | nt
CCC(C)(C)NC(=O)C(c1cccc(OC)c1)N(C(=O)c1ccn[nH]1)c1cccc(OC)c1 (stereo unspecified) | ? | ? | 6% | 7 | 5 | 3
CCCc1cc(N2CCCC2)n2nc(C)c(-c3ccccc3)c2n1 | ? | ? | -3% | 15 | 26 | 23
CCC(C)NC(=O)C1c2ccccc2C(=O)N(c2ccc(OC)cc2)C1c1ccc(OC)cc1 (stereo unspecified) | ? | 21µM* | 0% | 38 | 2 | 8
O=C(c1ccc(Cl)cc1)C1CCN(C(=O)c2ccccc2)CC1 | ? | 15µM* | nt | ? | 6 | -9
CC(=O)Nc1ccc(NC(=O)C2c3ccccc3Oc3ccccc32)cc1 | 14% | -2% | 5% | -3 | 20 | 4
Cc1c(C(=O)N(C)C)sc2nc(-c3ccccn3)[nH]c(=O)c12 | -22% | ? | 7% | -9 | -97* | -89*
O=C(Nc1nc2ccccc2n1Cc1ccccc1)c1ccco1 | 21µM* | 21µM* | 5% | -12 | 3 | -10
Cc1ccc(C(C(=O)NCc2ccc(F)cc2)N(Cc2ccco2)C(=O)c2snc(C(N)=O)c2N)o1 (stereo unspecified) | 15µM* | 15µM* | 6% | -71* | -1 | -2
CCCNC(=S)N1CCC(C(=O)c2ccc(OC)cc2)CC1 | -27% | 21µM* | 3% | -2 | 5 | -1
Nc1c(S(=O)(=O)c2cccs2)c2nc3ccccc3nc2n1Cc1ccc2c(c1)OCO2 | ? | ? | 1% | -67* | 7 | 12
NCCCCCc1nnc(SC/C=C/c2ccccc2)o1 | 18µM* | 23µM* | -4% | -1 | 6 | -1
CC(=O)OC[C@H]1O[C@@H](Sc2cccc3cccnc23)[C@H](OC(C)=O)[C@@H](OC(C)=O)[C@@H]1OC(C)=O | ? | ? | 1% | -2 | -4 | 6
Oc1ccccc1C1CC(c2cccs2)=NC(c2ccc(Cl)cc2)N1 (stereo unspecified) | 21µM* | 4.1µM* | 0% | ? | -4 | -13
O=C(COC(=O)c1cc(-c2cccnc2)nc2ccccc12)Nc1ccc(F)cc1F | -3% | 1% | 3% | 52 | -4 | -6
O=C(c1cc2c(s1)CCCC2)n1cccn1 | -25% | ? | 3% | 0 | 13 | 15
Cc1ccc(C(=O)Nc2cccc(-c3cn4ccccc4n3)c2)cc1 | ? | ? | 8% | -52* | -2 | -17
SMILES | DT40 TDP1 CPT | TDP1 cell noCPT | TDP1 inh | IL1B secr inh | CtBP-E1A blk | Six1-Eya2 blk
COc1cccc(CN2CCN(C(=S)NCc3ccc(Cl)cc3)CC2)c1 | ? | 21µM* | 6% | -27 | -25 | ?
COC(=O)c1ccc(NC(=O)CSc2nnc(-c3ccncc3)n2N)cc1 | -2% | 11% | 6% | -2 | 13 | 3
COCCCNC(=O)C(=O)C1C(=O)Nc2ccccc21 (stereo unspecified) | 15% | -14% | 0% | 2 | 0 | 4
CC(C)C#Cc1cnc2c(c1)C(=O)N([C@@H](C)CO)C[C@@H](C)[C@H](CN(C)Cc1cccc(F)c1)O2 | ? | ? | nt | ? | -7 | -13
O=C(Cn1cnc2sc(-c3ccccc3)cc2c1=O)NCc1ccco1 | 6.5µM* | 5.8µM* | nt | 16 | -1 | -18
O=C(NC1CCCCCC1)c1ccc(Cl)c(S(=O)(=O)N2CCOCC2)c1 | ? | 29µM* | nt | -9 | 1 | -9
Cc1ccc(S(=O)(=O)N2CCOCC2)cc1C(=O)N1CCCCCC1 | -9% | -28% | 1% | i | 2 | -1
Cc1nc2c(n1C1CCCCC1)C(=O)c1ccccc1C2=O | 21µM* | 15µM* | 4% | 17 | 2 | -1
CCCCSc1nnc2c(n1)OC(c1ccc(C)s1)Nc1ccccc1-2 (stereo unspecified) | 18µM* | 12µM* | 7% | nt | nt | nt
O=[N+]([O-])c1ccc(C(=S)N2CCC(Cc3ccccc3)CC2)cc1 | -27% | -26% | 5% | -5 | ? | ?
CCOC(=O)c1cc2c(=O)n3ccccc3nc2n(C)c1=NC(=O)c1c(-c2ccccc2Cl)noc1C | -14% | -3% | 9% | nt | nt | nt
CCN(C(=O)c1ccco1)c1nc(-c2ccc(OC)cc2)cs1 | -6% | ? | 5% | 5 | nt | 0
COc1cc(C=O)ccc1OCCOc1ccccc1[N+](=O)[O-] | -16% | ? | 5% | 40 | -5 | 4
CCCCC(=O)N(C)c1c(CC)nc2c(OCc3ccccc3C)cccn12 | 29µM* | 29µM* | nt | -22 | -3 | 0
Cc1ccc(OCC(=O)NNc2c3ccccc3nc3ccccc23)cc1 | ? | 16µM* | 8% | -15 | -23 | -24
Cc1ncc([N+](=O)[O-])n1Cc1ccc(Cl)cc1 | 1% | 32% | 5% | 5 | -3 | 0
COc1cc(C(=O)N(C)CCOc2ccccc2)ccc1OCC(=O)Nc1cccc(C(F)(F)F)c1 | 26µM* | 16µM* | nt | -73* | 0 | -3
